The values below come from PubChem BioAssay (NCATS).

Structures are written as SMILES. Records with an inconclusive call do not appear. Entries that show only a call come without a potency. Active and inactive are the calls of the source. Calls follow the shape of the dose curve; as a rule, active = well fitted curve in the direction sought with a large enough effect; inconclusive = small, poorly fitted or top-dose-only effect, or another doubt; inactive = no such curve, though single readings can be large; an effect the other way counts as inactive or inconclusive.

Assay [1] concerns Zika virus NS2B-NS3 protease. In words: Primary screen GU AMC qHTS for Zika virus inhibitors (AID 1347154). Also: nearly all actives have a fitted effect of over 70% in size. The gist of the method:
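Unlinked Zika NS2B hydrophilic domain–NS3 protease complex at 25 nM in 10 mM Tris-HCl pH 8.0, 0.01% Tween 20, with an AMC peptide substrate. Fluorescence change (340/450 nm) over 15 min at room temperature, normalized to controls, fitted to 4-parameter Hill.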
(Quantitative high-throughput screening tests each substance at several concentrations.)

The test system of assay [2] is Zika virus NS2B-NS3 protease (linked construct). In words: Primary screen NINDS Rhodamine qHTS for Zika virus inhibitors (AID 1347160). Also: nearly all actives have a fitted effect of over 55% in size. The gist of the method:
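Purified linked NS2B-NS3 protease (NS2B hydrophilic domain joined to NS3 protease by flexible linker), 25 nM in 10 mM Tris-HCl pH 8.0, 0.01% Tween 20. Compounds titrated, 15 min preincubation at room temperature; 1.5 microM Rhodamine110 substrate, FITC fluorescence change over 15 min.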

Assay [3] relates to Zika virus NS2B-NS3 protease (unlinked complex). The assay is described as follows: Primary screen GU Rhodamine qHTS for Zika virus inhibitors: Unlinked NS2B-NS3 protease assay (AID 1347159). Also: nearly all actives have a fitted effect of over 60% in size. A digest of the protocol:
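Noncovalent NS2B hydrophilic domain–NS3 protease domain complex (25 nM) preincubated 15 min at room temperature with compounds (up to 114 microM) in 10 mM Tris-HCl pH 8.0, 0.01% Tween 20; 1.5 microM Rhodamine110 substrate added, fluorescence change over 15 min fitted to Hill equation.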

`Cc1ccc(/C=N/NC(=O)c2ccccc2Oc2ccccc2)o1`: in assay [1], the Potency result is “inactive”.

Consider `O=c1c(-c2ccc(O)cc2)coc2cc(O[C@@H]3O[C@H](CO)[C@H](O)[C@H](O)[C@H]3O)ccc12`, for which, in assay [1], the Potency entry is “inactive”.

For the compound `CCNc1cc(NC2CCC(O)CC2)nc(Nc2ccc3c(ccn3Cc3ccccc3)c2)n1` (stereo not given), in assay [1], the Potency result was “inactive”.

In the case of `Nc1ncnc2ccccc12`, the Potency entry in assay [1] is “inactive”.

Turning to `O=C(N[C@@H](c1ccccc1)[C@@H]1CCCCN1)c1cccc(C(F)(F)F)c1Cl`, the Potency entry in assay [1] was “inactive”.

Turning to `Cc1ccc(Nc2cc(-c3cccc(N4C(=O)c5ccccc5C4=O)c3)ncn2)cc1NS(C)(=O)=O`, in assay [2], the Potency result is “inactive”.

In the case of `CC(C)C(=O)Oc1ccc(CO)cc1[C@H](CCN(C(C)C)C(C)C)c1ccccc1`, the Potency result in assay [2] was “inactive”.

Take `COc1cc2c(cc1OC)CN(CCc1ccc(NC(=O)c3cc(OC)c(OC)cc3NC(=O)c3cnc4ccccc4c3)cc1)CC2`: the Potency result in assay [1], in assay [3] and in assay [2] was “inactive” throughout.
